The text below walks through data of PubChem BioAssay (Tox21).

Several values for one entry are separate records, joined by “and”; a condition that tells them apart may be missing. Equal entries are not always repeated. Inconclusive results are not listed. More than one record can exist for a structure, and the calls need not agree. Activity calls are given as the source filed them. Unless noted, the call rests on the fitted dose curve; in most records, active means well fitted curve in the direction sought with a large enough effect in the repeat runs; inconclusive means weak or mixed curves; inactive means no such curve, though single readings can be large; an effect the other way counts as inactive or inconclusive.

The nature of assay [1]: qHTS assay for small molecules that induce genotoxicity in human embryonic kidney cells expressing luciferase-tagged ATAD5 (AID 651632). Further: nearly all actives have a fitted effect of over 15% in size. In a few lines:
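DMSO vehicle served as the control. HEK293T reporter cells, 16 hr at 37C, then 30 min Amplite at room temperature; ATAD5 induction is measured as luciferase activity.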
For orientation: Quantitative high-throughput screening tests each substance at several concentrations.

Assay [2] in a line: qHTS assay for small molecule agonists of the p53 signaling pathway - cell viability (AID 651633; calls by dose curve;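 further: p53RE-bla HCT reporter cells with a stable beta-lactamase p53 reporter; series mostly up to about 83 µM; nearly all actives have a fitted effect of over 30% in size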). In a few lines: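 p53RE-bla cells were treated with compound for 16 hours at 37 C. Cytotoxicity was then measured as CellTiter-Glo luminescence after 30 min at room temperature.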
The nature of assay [3]: qHTS assay for small molecule disruptors of the mitochondrial membrane potential - cell viability (AID 720634; calls by dose curve; further: nearly all actives have a fitted effect of over 20% in size; further: potency means the concentration at half of the fitted maximal effect). The gist of the method: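 Viability of HepG2 cells is scored from ATP content by luminescence; cells are exposed to compound for 1 hr at 37 C and 5% CO2, then dosed with m-MPI dye before the CellTiter-Glo reagent.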
Assay [4] is described as follows: qHTS assay for small molecule disruptors of the mitochondrial membrane potential (AID 720635). Further: potency means the concentration at half of the fitted maximal effect. The gist of the method: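 HepG2 cells exposed to compound 1 hr at 37C, then Mito-MPS dye 30 min. Ratio read of aggregate (540/590 nm) versus monomer (490/535 nm) fluorescence.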
Assay [5] is described as follows: qHTS assay to test for compound auto fluorescence at 590 nm (red) in HepG2 cells (AID 720674). In a few lines:
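Seeding: 2,000 HepG2 cells/well, MEM/10% FBS, overnight 37 C. Dosing: compound vs DMSO. Incubation: 1 hr, 37 C, 5% CO2. Read: fluorescence 540 ex/590 em, Rose Bengal sodium as red reference.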

A short description of assay [6]: qHTS assay to test for compound auto fluorescence at 460 nm (blue) in HEK293 cells (AID 720678). The gist of the method: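 Cells were seeded and left to adhere for 4-5 hr at 37C. Compounds were then pin-transferred. After an overnight incubation at 37C under 5% CO2, intrinsic fluorescence at 405/460 nm was measured and referenced to triamterene.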
Assay [7] in a line: qHTS assay to test for compound auto fluorescence at 590 nm (red) in HEK293 cells (AID 720679). The gist of the method: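 Each well held 2,000 HEK293 cells in medium containing 10% dialyzed FBS. Following 4-5 hr attachment at 37C, 23 nL test compound or DMSO was added; plates sat overnight, and red fluorescence (540/590nm) was recorded.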
The nature of assay [8]: qHTS assay to test for compound auto fluorescence at 535 nm (green) in HEK293 cells (AID 720680).
Assay [9] can be described thus: qHTS assay to test for compound auto fluorescence at 460 nm (blue) in HEK293 cell free culture (AID 720681). The gist of the method: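 Compounds were added to cell-free DMEM with 10% FBS and fluorescence read directly. The blue channel used 405 nm excitation and 460 nm emission, with triamterene as the reference fluorophore.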
The nature of assay [10]: qHTS assay to test for compound auto fluorescence at 535 nm (green) in HEK293 cell free culture (AID 720682). In a few lines:
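DMEM + 10% FBS, cell-free; cpd or DMSO pinned in; Ex485/Em535 read; output as fluorescein-equivalent signal.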

Assay [11] in a line: qHTS assay to test for compound auto fluorescence at 590 nm (red) in HepG2 cell free culture (AID 720684). In a few lines: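 Rose Bengal sodium served as the reference for red signal. Test compounds were dispensed into serum-containing MEM (10% FBS) without cells, and plates were read at 540/590 nm.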
Assay [12] can be described thus: qHTS assay to test for compound auto fluorescence at 460 nm (blue) in HepG2 cell free culture (AID 720685). The gist of the method: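 Cell-free plates of MEM plus 10% FBS received 23 nL compound or DMSO vehicle; blue-channel (405/460 nm) intensity scored against triamterene as reference fluorophore.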
A short description of assay [13]: qHTS assay to test for compound auto fluorescence at 460 nm (blue) in HepG2 cells (AID 720687). The gist of the method:
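HepG2 cells in MEM with 10% FBS, attached overnight at 37 C, were exposed to compound or DMSO for 1 hr at 37 C, 5% CO2. Blue fluorescence was read at 405/460 nm, with triamterene as reference fluorophore.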

A short description of assay [14]: qHTS assay for small molecules that induce genotoxicity in human embryonic kidney cells expressing luciferase-tagged ATAD5 - cell viability (AID 651634; calls by dose curve; further: nearly all actives have a fitted effect of over 25% in size). In a few lines:
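Here HEK293T cells with the ATAD5 luciferase reporter are incubated with test compounds for 15.5 hr, and cytotoxicity is then gauged by measuring protease activity in live cells using fluorescence.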

A short description of assay [15]: qHTS assay to test for compound auto fluorescence at 535 nm (green) in HepG2 cells (AID 720675).
Assay [16] is described as follows: qHTS assay to test for compound auto fluorescence at 590 nm (red) in HEK293 cell free culture (AID 720683). The gist of the method: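 Cell-free wells of DMEM with 10% FBS received compound, and intrinsic fluorescence was read at excitation/emission 540/590 nm. Values expressed as equivalence to Rose Bengal sodium.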
For assay [17], the target named is Glucocorticoid receptor (Homo sapiens) (UniProt P04150). As to the kind of experiment: qHTS assay to identify small molecule agonists of the glucocorticoid receptor (GR) signaling pathway (AID 720691; active means well fitted activation curve with a large enough effect in the signal ratio in the repeat runs, not every such curve was filed as active; the % refers to the signal ratio). In a few lines: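 Compounds in DMSO, alongside positive controls, were added to GR-bla HeLa reporter cells and incubated 18 h at 37 C; GRE-driven beta-lactamase was detected by fluorescence after 2 h with FRET substrate at room temperature.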
Sequence of Glucocorticoid receptor (Homo sapiens) (P04150 whole entry, looked up): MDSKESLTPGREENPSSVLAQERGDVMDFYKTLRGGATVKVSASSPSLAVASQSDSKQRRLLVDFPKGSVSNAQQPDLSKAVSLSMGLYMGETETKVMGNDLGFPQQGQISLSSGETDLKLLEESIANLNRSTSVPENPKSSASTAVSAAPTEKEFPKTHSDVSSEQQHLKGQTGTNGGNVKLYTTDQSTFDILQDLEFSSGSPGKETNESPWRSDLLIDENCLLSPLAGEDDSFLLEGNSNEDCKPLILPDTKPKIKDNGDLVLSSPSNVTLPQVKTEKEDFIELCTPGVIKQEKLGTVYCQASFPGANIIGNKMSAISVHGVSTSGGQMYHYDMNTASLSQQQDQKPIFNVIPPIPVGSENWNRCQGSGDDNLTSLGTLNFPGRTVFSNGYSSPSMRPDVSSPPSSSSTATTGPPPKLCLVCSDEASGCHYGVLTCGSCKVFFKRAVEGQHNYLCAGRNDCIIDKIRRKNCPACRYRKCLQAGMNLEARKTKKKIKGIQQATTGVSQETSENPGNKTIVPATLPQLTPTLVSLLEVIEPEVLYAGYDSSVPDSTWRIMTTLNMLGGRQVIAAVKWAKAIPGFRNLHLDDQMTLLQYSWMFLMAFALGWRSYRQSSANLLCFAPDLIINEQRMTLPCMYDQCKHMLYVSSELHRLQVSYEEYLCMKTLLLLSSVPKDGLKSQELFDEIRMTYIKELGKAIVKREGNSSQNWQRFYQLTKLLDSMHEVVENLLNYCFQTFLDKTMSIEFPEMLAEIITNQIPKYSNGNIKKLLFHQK

For assay [18] the target is unchanged. As to the kind of experiment: qHTS assay to identify small molecule antagonists of the glucocorticoid receptor (GR) signaling pathway (AID 720692; active means well fitted inhibition curve with a large enough effect in the signal ratio in the repeat runs, not every such curve was filed as active; the % refers to the signal ratio; further: potency means the concentration at half of the fitted maximal effect). The gist of the method: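 In a 1536-well cell format, compounds were added 4 h after seeding GR-bla HeLa cells, together with dexamethasone at 5 nM final; reporter activity was measured by FRET-substrate fluorescence following 18 h at 37 C.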

The nature of assay [19]: qHTS assay to test for compound auto fluorescence at 535 nm (green) in HepG2 cell free culture (AID 720686).
On the % scale 0 is the no-effect control and ±100 the full control effect.

In the case of `Cc1ccccc1S`, the Potency entry in assay [1], in assay [2], in assay [3], in [4], in [6] and in assay [9] was “inactive” throughout. Besides, the Potency entry in [12] and in assay [13] was “inactive” throughout. The compound was classed as inactive in assay [5], in [7], in assay [8], in assay [10] and in assay [11].
With `OCCN1CCN(CCCN2c3ccccc3Sc3ccc(Cl)cc32)CC1`, the Potency entry in assay [1], in assay [2], in assay [14], in assay [3], in assay [17] and in [18] was “inactive” throughout. Besides, in [15], the fluorescence, % of fluorescein control is 0.0508% [at 18.6 µM] (inactive). In assay [6], the fluorescence, % of triamterene was -0.38% [at 18.6 µM] (inactive). In addition, the fluorescence, % of fluorescent control in [7] was -0.0409% [at 18.6 µM] (inactive); in [9], -0.0053% [at 18.6 µM] (inactive); in [16], 0.0511% [at 18.6 µM] (inactive); in assay [12] it was 0.0187% [at 18.6 µM] (inactive); in assay [13], 0.0774% [at 18.6 µM] (inactive). The fluorescence, % of fluorescein in [8] was -0.0167% [at 18.6 µM] (inactive). Also, the activity change in [10] was -0.0092% [at 18.6 µM] (inactive). In addition, the fluorescence, % of Rose Bengal in assay [11] was -0.146% [at 18.6 µM] (inactive).
Regarding `C=CC(C)(CCC=C(C)C)OC(=O)CC(C)C` (stereo unspecified), the Potency entry in assay [1], in assay [2], in [3], in assay [4], in assay [6] and in assay [9] was “inactive” in each case. The Potency result in [12], in assay [13], in [17] and in [18] was “inactive” throughout. Besides, the compound was called inactive in assay [5], in assay [15], in assay [7], in [8], in [10] and in [16]. Also, the call in assay [11] and in assay [19] was inactive.
Turning to `C[C@]12CC[C@@H]3c4ccc(O)cc4CC[C@H]3[C@@H]1CC[C@@H]2OC(=O)CCC1CCCC1`, the Potency result in [1], in assay [2], in assay [6], in [9], in assay [12] and in assay [13] was “inactive” in each case. Moreover, the Potency entry was “inactive and 61.1 µM (active)” in assay [3]; 17.2 µM (active) in assay [4]; 10.7 µM (active) and 8.49 µM (active) in assay [18]. The outcome in assay [5], in assay [15], in [7], in assay [8], in assay [10] and in [16] was inactive. Moreover, the compound was classed as inactive in assay [11] and in assay [19].
For the compound `CN1CCCC(CC2c3ccccc3Sc3ccccc32)C1` (stereo unspecified), the Potency entry in assay [1], in assay [2], in [14], in assay [3] and in assay [17] was “inactive” each time. Further, the fluorescence, % of fluorescein control is -0.0795% [at 18.6 µM] (inactive) in [15] and -0.006% [at 18.6 µM] (inactive) in assay [19]. Moreover, the fluorescence, % of triamterene in assay [6] was 0.136% [at 18.6 µM] (inactive). Besides, the fluorescence, % of fluorescent control is -0.0119% [at 18.6 µM] (inactive) in assay [7]; -0.0216% [at 18.6 µM] (inactive) in [9]; 0.0507% [at 18.6 µM] (inactive) in assay [16]; 0.14% [at 18.6 µM] (inactive) in assay [12]; 0.049% [at 18.6 µM] (inactive) in assay [13]. In addition, the fluorescence, % of fluorescein in [8] was 0.0892% [at 18.6 µM] (inactive). Moreover, the activity change in assay [10] was 0.123% [at 18.6 µM] (inactive). For the same compound, in assay [11], the fluorescence, % of Rose Bengal is -0.0495% [at 18.6 µM] (inactive).
On to `C=C/C(C)=C/C/C=C(\C)CCC=C(C)C`, for which the Potency entry in [1], in assay [2], in [14], in assay [3], in assay [6] and in [9] was “inactive” in each case. In addition, the Potency result in [12], in assay [13] and in [17] was “inactive” throughout. For the same compound, the result in assay [5], in assay [15], in [7], in [8], in [16] and in assay [11] was inactive. In [19], the compound was called inactive.
As to `C=C1CCC2CC1C2(C)C` (stereo unspecified), the Potency result in [1], in assay [2], in assay [14], in [6], in [9] and in assay [12] was “inactive” throughout. Further, the Potency entry in assay [13] was “inactive”. The compound was classed as inactive in [5], in assay [15], in assay [7], in [8], in assay [10] and in [16]. In addition, the compound was classed as inactive in [11] and in assay [19].
